The first test addresses PTPN7. Briefly: pooled miR-30 sensor sort-seq; sequence = guide strand. Particulars: shRNA.
TCTTGCCACACCATCTCCCAGA returned a sensor-assay potency score (higher = more potent) of -0.679.

For TTCTGGTGTCTGATGGTCTGGC, the sensor-assay potency score (higher = more potent) is -0.217.

With TCTTCTTCCAGTTGCTTGGGGC, the sensor-assay potency score (higher = more potent) is -0.37.

A further test concerns the target PTPRT. The description is as above. Particulars: shRNA.
As to TAGTTGATCTCGTAGAGCGTGA, the sensor-assay potency score (higher = more potent) was -0.257.

TTTGCTTTGAGGCACTTCCTTT returned a sensor-assay potency score (higher = more potent) of -1.11.

The sequence TATCTTGTTTGTCTCTTCCAAA registered a sensor-assay potency score (higher = more potent) of -1.13.

TTGGTCTTGATCTTGAGCCTAT registered a sensor-assay potency score (higher = more potent) of -0.529.

On to TAAGTCATCTGCATCCTCGGTT, for which the sensor-assay potency score (higher = more potent) turned out to be 0.728.

TAATCGAACACCAGCCTCCAGA registered a sensor-assay potency score (higher = more potent) of -0.958.

Sequence TTGAGTCGCAATGTAGTGCCGA returned a sensor-assay potency score (higher = more potent) of -0.352.

For the sequence TAGTGTAGAGAATCGAGGCTGG, the sensor-assay potency score (higher = more potent) turned out to be 0.97.

The sequence TATCTGATATTCATTGACCTGA came in with a sensor-assay potency score (higher = more potent) of -0.134.

With TATTGTAGTAGAGAGAACGGAA, the sensor-assay potency score (higher = more potent) was -0.217.

For TTTGTGACCATGACGATGCTGG, the sensor-assay potency score (higher = more potent) was found to be 0.113.

For TAGATTTTTTAACACAGCCATG, the sensor-assay potency score (higher = more potent) is -1.72.

For a further test, the target named is PXDN. Described as above. Conditions: shRNA.
TTGTAGTGGTAACTTGTTCCGT came in with a sensor-assay potency score (higher = more potent) of -0.383.

In turn, TTCAGCTTGAGCAGCTCCGTGG returned a sensor-assay potency score (higher = more potent) of -0.881.

Take TATAGCTCTGTCAACAGTCGCA: the sensor-assay potency score (higher = more potent) was -0.0838.

In turn, TTTTCCACTTTCTGTCACCTGA returned a sensor-assay potency score (higher = more potent) of 0.0535.

For the sequence TATCTGATTAAAGTGCAGGTAT, the sensor-assay potency score (higher = more potent) is -0.445.

Sequence TTCCAGAACAAACTCTCTGAAG returned a sensor-assay potency score (higher = more potent) of -1.36.

The sequence TTGAGTTTATAGCTCTGTCAAC yielded a sensor-assay potency score (higher = more potent) of -1.24.

As to TGTAGTGGTAACTTGTTCCGTT, the sensor-assay potency score (higher = more potent) was determined as 0.669.

In the case of TTCACAGTTCAGCTCTTCCGGG, the sensor-assay potency score (higher = more potent) was -0.633.

In the case of TTGAGGTCGACCATCAAGCCAT, the sensor-assay potency score (higher = more potent) was -0.562.

Sequence TTCTATCTGATTAAAGTGCAGG displayed a sensor-assay potency score (higher = more potent) of -0.41.

The target in a further test is PXN. The test is described as above. Particulars: shRNA.
As for TTGTTGAGCTGCTTGAGGCAGA, the sensor-assay potency score (higher = more potent) was -0.264.

Sequence AACATGTCGAAGTAGTCCTTGC had a sensor-assay potency score (higher = more potent) of -0.89.

TTGCAGTAGTAGCAGCGCGGGG displayed a sensor-assay potency score (higher = more potent) of -1.51.

Regarding TTGAGTTGGCCTCATCTGCAGG, the sensor-assay potency score (higher = more potent) is -0.889.

Consider TCGTGCTCGAAGAAGCTGCCGT, for which the sensor-assay potency score (higher = more potent) was -0.594.

As for TTCAGTTCCAGCAGCAGGCGGT, the sensor-assay potency score (higher = more potent) is -0.708.

With TTCTCGTGGAACCCTTCGGGAC, the sensor-assay potency score (higher = more potent) was -1.59.

On to TTTCACAGTAGGGCTGTCCATC, for which the sensor-assay potency score (higher = more potent) is -0.695.

Regarding TAGAAATCTATCAAAGTCGGTA, the sensor-assay potency score (higher = more potent) amounted to 0.0963.

Turning to TACAGCGTTCAGTTCCAGCAGC, the sensor-assay potency score (higher = more potent) is -0.582.

TAGGCTTCTCTTTCGTCAGGGG gave a sensor-assay potency score (higher = more potent) of 0.384.

TAGTTCTCCAGGATGGCCCGGG showed a sensor-assay potency score (higher = more potent) of -0.505.

For the origin of these results see the OligoGym collection.
Also: reference of the scale not given here.
